Measured values from PubChem BioAssay (NCI).
The panel holds about 83,000 compounds, 20% with a hit somewhere; the sample as a whole holds those more often.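 Growth was measured after 48 h exposure to one concentration of compound in 96-well plates. Values under 10 count as active.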 Unmarked numbers belong to inactive results. Calls of active or inactive are those of the source.

Tests used:
Experiment in all cases: NCI-60 one-dose screen, 48 h (100 = growth as untreated, 0 = no growth, -100 = all killed)
[1] = system: NCI-H23 lung; conditions: 10 µM unless noted
[2] = system: HOP-62 NSCLC; conditions: 10 µM unless noted
[3] = system: NCI-H460 lung; conditions: 10 µM unless noted
[4] = system: HOP-92 NSCLC; conditions: 10 µM unless noted
[5] = system: NCI-H522 lung; conditions: 10 µM
[6] = system: A549/ATCC NSCLC; conditions: 10 µM unless noted
[7] = system: 786-0 renal; conditions: 10 µM unless noted
[8] = system: NCI-H226 lung; conditions: 10 µM
[9] = system: NCI-H322M lung; conditions: 10 µM unless noted
[10] = system: COLO 205 colon; conditions: 10 µM unless noted

O=c1oc2ccccc2cc1-c1csc(N=Nc2c(O)[nH]c3ccc(Cl)cc23)n1
growth [1]: 101%
growth [2]: 117%
growth [3]: 99.9%
growth [4]: 114%
growth [5]: 98.4%
growth [6]: 89.6%
growth [7]: 105%

c1ccc2c(c1)oc1cc3c(cc12)nnc1cccn13
growth [8]: 98.5%
growth [9]: 90.9%
growth [2]: 116%
growth [3]: 112%
growth [4]: 120%
growth [5]: 96.7%
growth [6]: 97.1%
growth [7]: 121%

CCOC(=O)c1cn2c3c(cc(F)cc3c1=O)C(CC)c1ccccc1C2 (stereo not drawn)
growth [1]: 103%
growth [3]: 101%
growth [4]: 95.6%
growth [5]: 78.7%
growth [6]: 87.2%
growth [7]: 93.2%
growth [10]: 105%

COc1cccc(Nc2nc(NCCO)c3ccccc3n2)c1
growth [1]: 85.8%
growth [5]: 70.8%
growth [6]: 68.3%
growth [7]: 86%
growth [10]: 108%

CCOc1ccc(-c2cnnn2-c2nonc2-n2cccc2)cc1
growth [1]: 17.3%
growth [2]: 31.6%
growth [3]: 10.2%
growth [4]: 25.4%
growth [5]: -55.9% (active)
growth [6]: 17.2%
growth [7]: 37.3%
growth [10]: -75.2% (active)

COc1cc(-c2nc(SC(C)C)nc(Nc3ccccc3C)c2C#N)cc(OC)c1OC
growth [1]: 105%
growth [2]: 104%
growth [3]: 107%
growth [4]: 110%
growth [6]: 101%
growth [7]: 108%

CCCCc1ccc(NC(=O)C(F)(F)F)cc1
growth [1]: 106%
growth [2]: 102%
growth [3]: 108%
growth [4]: 104%
growth [5]: 82%
growth [7]: 91.8%

COc1ccc(-c2nn(-c3ccc(NC(=O)c4ccc(Cl)c(Cl)c4)cc3)cc2-c2ccncc2)cc1Cl
growth [8]: 75.8%
growth [9]: 69.1%
growth [2]: 6.02% (active)
growth [3]: 20.6%
growth [4]: 37.1%
growth [5]: 54.3%
growth [6]: 42.7%
growth [7]: -33% (active)

FC(F)(F)c1ccc2c(c1)n1cnnc1c1nncn21
growth [1]: 103%
growth [2]: 113%
growth [3]: 110%
growth [4]: 88.7%
growth [5]: 97.1%
growth [7]: 101%
growth [10]: 111%

CCCCc1ccc(C(O)(CCN2CC3CCC(CC3)C2)c2ccccc2)cc1 (stereo not drawn)
growth [1]: 87.7%
growth [2]: 106%
growth [3]: 107%
growth [4]: 75.4%
growth [5]: 84.2%
growth [7]: 85.9%
growth [10]: 80.9%

COC(=O)C1C2CC3c4[nH]c5cc(OC)ccc5c4CCN3CC2CC(OC2CCCCO2)C1OC (stereo not drawn)
growth [1]: 98.9%
growth [2]: 108%
growth [3]: 107%
growth [5]: 93.6%
growth [6]: 95.7%
growth [7]: 101%
growth [10]: 109%

COc1ccc(Nc2[nH]n(C3=Nc4ccccc4Sc4ccccc43)c(=O)c2C#N)cc1
growth [1]: 28.3%
growth [5]: 29.6%
growth [6]: 55.2%
growth [7]: 64.7%
growth [10]: 15.1%

CC(C)N1CCN(c2ccc(OC[C@H]3CO[C@](Cn4cncn4)(c4ccc(Cl)cc4Cl)O3)cc2)CC1
growth [8]: 93.6%
growth [9]: 106%
growth [2]: 81%
growth [3]: 103%
growth [4]: 71.2%
growth [5]: 78%
growth [6]: 89.6%
growth [7]: 99.2%

Cc1cc(NS(=O)(=O)c2ccc(NC(=O)COc3ccc(-c4cc5ccccc5[nH]4)cc3)cc2)no1
growth [1]: 22.4%
growth [2]: -11.3% (active)
growth [3]: 9.1% (active)
growth [4]: 5.04% (active)
growth [5]: 20.8%
growth [6]: 30.1%
growth [7]: 2.3% (active)
growth [10]: -50.5% (active)

COc1cc(-c2nc3ccccc3o2)cc(CN2CCN(c3ccccc3)CC2)c1O
growth [1]: 37.8%
growth [2]: 47.1%
growth [3]: 51%
growth [4]: 81.8%
growth [5]: 58.4%
growth [6]: 30.2%
growth [7]: 90.2%
growth [10]: 117%

CN1CCN(C)c2cncc(Br)c2C1=O
growth [1]: 101%
growth [2]: 110%
growth [3]: 105%
growth [4]: 91.8%
growth [5]: 93.5%
growth [6]: 104%
growth [10]: 108%

Clc1ccccc1Nc1ccc2nnc(-c3ccncc3)n2n1
growth [1]: 101%
growth [3]: 109%
growth [5]: -55.8% (active)
growth [6]: 89.9%
growth [7]: 75.7%

CCCCC1COc2cccc3c(SCC(=O)N(C)c4cccc5ccccc45)cc[n+]1c23 (stereo not drawn)
growth [1]: 104%
growth [3]: 107%
growth [4]: 105%
growth [5]: 83.5%
growth [6]: 103%
growth [7]: 98.3%

O=[N+]([O-])c1ccc2nc(N/N=C/c3ccc(O)cc3)sc2c1
growth [1]: 73.3%
growth [2]: 68.7%
growth [3]: 48.5%
growth [4]: 58.9%
growth [6]: 30.7%
growth [7]: 50.9%
growth [10]: 89.9%

CCN1CCN(c2ccc(Nc3ncc4ccc5ncn(C(C)C)c5c4n3)nc2)CC1
growth [1]: -26.1% (active)
growth [3]: -30.3% (active)
growth [4]: 13.9%
growth [6]: 9.87% (active)
growth [7]: 9.21% (active)
growth [10]: -40.4% (active)

COc1cc(-c2nc(Nc3nc4ccccc4[nH]3)nc(N)c2C#N)cc(OC)c1OC
growth [1]: 87.9%
growth [2]: 65.1%
growth [4]: 50.5%
growth [5]: 20.1%
growth [6]: 69.6%
growth [7]: 67.1%
growth [10]: 32.3%

C=C[C@H]1C[C@@H]2C[C@@H]3[C@H]4C/C=C\C(=O)NCCCC5NC(=O)C(=C(O)/C=C/[C@@H]4CC(=O)[C@H]3[C@@H]2[C@H]1C)C5=O (stereo partly drawn)
growth [1]: -8.31% (active)
growth [2]: -82.3% (active)
growth [3]: -69.4% (active)
growth [4]: -85.7% (active)
growth [5]: 46.4%
growth [6]: -91% (active)
growth [10]: -82.9% (active)

O=c1onc(-c2ccccc2)c2ccccc12
growth [1]: 104%
growth [2]: 117%
growth [3]: 109%
growth [4]: 95.4%
growth [5]: 101%
growth [6]: 109%
growth [7]: 105%
growth [10]: 119%

CS(=O)(=O)Nc1cccc(C(=O)NCc2ccc(N3CCOCC3)cc2)c1
growth [1]: 104%
growth [2]: 107%
growth [3]: 109%
growth [6]: 119%
growth [7]: 101%
growth [10]: 112%

O=C1OCC2=C1C(c1ccc3c(c1)OCO3)CC(=O)N2c1cccc(Cl)c1 (stereo not drawn)
growth [1]: 90.2%
growth [2]: 103%
growth [3]: 108%
growth [5]: 92.9%
growth [6]: 94.6%
growth [7]: 110%
growth [10]: 105%

Cc1nn2c(-c3nc4ccc(Cl)cc4[nH]3)c(-c3ccc(F)cc3)nc2s1
growth [1]: 98.2%
growth [3]: 97.5%
growth [4]: 91%
growth [5]: 99.9%
growth [6]: 80.1%
growth [7]: 93.8%
growth [10]: 108%
